Data from PubChem BioAssay AID1159580 (chemical genetic matrix, 2015).
Hit rate of the full screen: of about 5,500 compounds, about 2,000 (36%) were called active. Roughly 18% stayed inconclusive and do not appear here. Cut-off read from the data, not from the text of the source: active = normalized growth mostly below about 0.91 (no sharp cut-off); inconclusive = no clear call, values can overlap the other calls; inactive = mostly above about 0.92. Some of the results follow.

Assay: chemical genetic growth profiling, strain panel (AID 1159580);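 note: tested at 20 µM; growth read once vehicle control cultures reached saturation at 30 °C; 1 = growth at the plate median or of vehicle wells; lower values mean less growth of the strain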
Settings: S. cerevisiae deletion strains, growth OD

Measured: normalized growth

COc1cc(OC)c2c(=O)c(-c3ccccc3)c(C)oc2c1OC
inactive: locus YAL013W, strain DEP1, stronger effect = lower value 1.01 | locus YAL021C, strain ccr4, stronger effect = lower value 0.984 | locus YAL026C, strain drs2, stronger effect = lower value 0.986 | locus YAL030W, strain snc1, stronger effect = lower value 0.976 | locus YBL061C, strain skt5, stronger effect = lower value 0.975 | locus YBR009C, strain hhf1, stronger effect = lower value 0.953 | locus YBR021W, strain FUR4, stronger effect = lower value 1 | locus YBR023C, strain chs3, stronger effect = lower value 0.987 | locus YBR171W, strain sec66, stronger effect = lower value 0.984 | locus YBR229C, strain ROT2, stronger effect = lower value 1 | locus YBR231C, strain swc5, stronger effect = lower value 0.993 | locus YBR279W, strain paf1, stronger effect = lower value 0.986 | locus YCL011C, strain gbp2, stronger effect = lower value 0.973 | locus YCL016C, strain dcc1, stronger effect = lower value 0.987 | locus YCL029C, strain bik1, stronger effect = lower value 1 | locus YCL061C, strain MRC1, stronger effect = lower value 0.988 | locus YCL069W, strain vba3, stronger effect = lower value 0.974 | locus YCR088W, strain abp1, stronger effect = lower value 0.988 | locus YDL005C, strain med2, stronger effect = lower value 0.973 | locus YDL035C, strain GPR1, stronger effect = lower value 1.02 | locus YDL040C, strain nat1, stronger effect = lower value 0.985 | locus YDL074C, strain BRE1, stronger effect = lower value 1.02 | locus YDL101C, strain DUN1, stronger effect = lower value 1.01 | locus YDL134C, strain PPH21, stronger effect = lower value 1 | locus YDL185W, strain tfp1, stronger effect = lower value 1 | locus YDL192W, strain arf1, stronger effect = lower value 0.995 | locus YDR001C, strain nth1, stronger effect = lower value 0.987 | locus YDR069C, strain doa4, stronger effect = lower value 0.966 | locus YDR101C, strain arx1, stronger effect = lower value 0.984 | locus YDR137W, strain rgp1, stronger effect = lower value 0.955 | locus YDR150W, strain NUM1, stronger effect = lower value 1.02 | locus YDR159W, strain sac3, stronger effect = lower value 0.973 | locus YDR162C, strain NBP2, stronger effect = lower value 1.02 | locus YDR195W, strain ref2 0.921 | locus YDR297W, strain sur2, stronger effect = lower value 0.988 | locus YDR318W, strain mcm21, stronger effect = lower value 0.995 | locus YDR334W, strain swr1, stronger effect = lower value 0.981 | locus YDR335W, strain msn5, stronger effect = lower value 0.997 | locus YDR388W, stronger effect = lower value 0.988 | locus YDR392W, strain spt3, stronger effect = lower value 0.925 | locus YDR502C, strain sam2, stronger effect = lower value 0.997 | locus YEL003W, strain gim4, stronger effect = lower value 0.987 | locus YEL037C, strain rad23, stronger effect = lower value 0.981 | locus YEL061C, strain CIN8 (second series), stronger effect = lower value 0.967 | locus YEL061C, strain CIN8, stronger effect = lower value 1.01 | locus YER015W, strain faa2, stronger effect = lower value 0.981 | locus YER016W, strain bim1, stronger effect = lower value 0.986 | locus YER110C, stronger effect = lower value 0.994 | locus YER111C, strain swi4, stronger effect = lower value 0.971 | locus YER155C, strain BEM2 (second series), stronger effect = lower value 0.978 | locus YER155C, strain BEM2, stronger effect = lower value 1.01 | locus YER167W, strain BCK2, stronger effect = lower value 1 | locus YFR010W, strain ubp6, stronger effect = lower value 0.98 | locus YGL078C, strain dbp3, stronger effect = lower value 0.998 | locus YGL086W, strain mad1, stronger effect = lower value 1 | locus YGL167C, strain pmr1, stronger effect = lower value 0.97 | locus YGL173C, strain kem1, stronger effect = lower value 0.99 | locus YGL227W, strain vid30, stronger effect = lower value 0.961 | locus YGL240W, strain doc1, stronger effect = lower value 0.977 | locus YGL248W, strain PDE1, stronger effect = lower value 1 | locus YGL253W, strain hxk2, stronger effect = lower value 0.994 | locus YGR078C, strain PAC10, stronger effect = lower value 1.01 | locus YGR135W, strain pre9, stronger effect = lower value 0.993 | locus YGR229C, strain SMI1, stronger effect = lower value 1.03 | locus YGR252W, strain gcn5, stronger effect = lower value 0.943 | locus YHR013C, strain ard1, stronger effect = lower value 0.94 | locus YHR027C, strain rpn1, stronger effect = lower value 0.987 | locus YHR030C, strain SLT2, stronger effect = lower value 1.01 | locus YHR079C, strain IRE1 (second series), stronger effect = lower value 0.989 | locus YHR094C, strain hxt1, stronger effect = lower value 0.993 | locus YHR129C, strain ARP1, stronger effect = lower value 1 | locus YHR142W, strain chs7, stronger effect = lower value 1.01 | locus YHR200W, strain rpn10, stronger effect = lower value 0.997 | locus YIL066C, strain RNR3, stronger effect = lower value 1.01 | locus YIL073C, strain SPO22, stronger effect = lower value 0.999 | locus YIL125W, strain kgd1, stronger effect = lower value 0.997 | locus YIR030C, strain dcg1, stronger effect = lower value 1 | locus YJL092W, strain hpr5, stronger effect = lower value 0.987 | locus YJL095W, strain BCK1, stronger effect = lower value 1.01 | locus YJL115W, strain asf1, stronger effect = lower value 1 | locus YJL129C, strain trk1, stronger effect = lower value 0.946 | locus YJL134W, strain LCB3, stronger effect = lower value 1.01 | locus YJL154C, strain vps35, stronger effect = lower value 0.985 | locus YJL164C, strain tpk1, stronger effect = lower value 1 | locus YJL166W, strain qcr8, stronger effect = lower value 0.98 | locus YJL168C, strain set2, stronger effect = lower value 0.997 | locus YJL187C, strain SWE1 (second series), stronger effect = lower value 1.01 | locus YJL187C, strain SWE1, stronger effect = lower value 0.987
